Several values for one entry are separate records, joined by “and”; a condition that tells them apart may be missing. Equal entries are not always repeated. Some structures have more than one record in an assay (separate samples or runs), and their calls can disagree. Activity calls are given as the source filed them. The calls were made as follows: active = hit-call score of the fitted dose curve at least 0.9, where 1 is the maximum; inactive = score below 0.9.
Key:
[1] = ATG_CRE_CIS: Attagene CIS-FACTORIAL HepG2 Assay for human cAMP Responsive Element (CRE) binding protein 3 (AID 2282926); conditions: HepG2 CRE cis-reporter, Attagene multiplexed mRNA; actives raise or lower the signal
Outline: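 Induced reporter mRNA from a CRE cis element, measured in HepG2 among many multiplexed units at 24 h. Detection used RT-PCR plus capillary electrophoresis of fluorescent fragments; DMSO served as negative control.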

[2] = biological target: CCAAT/enhancer-binding protein beta (Homo sapiens) (UniProt P17676); test: ATG_C_EBP_CIS: Attagene CIS-FACTORIAL HepG2 Assay for human CCAAT/Enhancer Binding Protein (C/EBP) beta (AID 2282927); conditions: HepG2 Attagene cis-factorial transcription factor reporter; actives raise or lower the signal
Outline: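 RT-PCR/capillary electrophoresis fluorescence of reporter mRNA, 24 h post-dose, in HepG2 cells carrying transfected cis-promoter reporter units. Bidirectional curve fitting against DMSO baseline captures gain or loss of signal.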

[3] = ATG_CMV_CIS: Attagene CIS-FACTORIAL HepG2 Assay for human CMV (Internal Marker) (AID 2282928); conditions: HepG2 CMV promoter reporter, transcription factor profiling; actives raise or lower the signal;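 also: endpoint acts as a background internal control marker rather than a target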
Outline: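 Readout: fluorescent reporter cDNA fragments separated by capillary electrophoresis after RT-PCR and HpaI cut. Cells: HepG2 carrying transfected cis-promoter reporter constructs, dosed 24 h. Endpoint serves as background internal-marker control, fit bidirectionally versus DMSO.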

[4] = ATG_DR4_LXR_CIS: Attagene CIS-FACTORIAL HepG2 Assay for human Liver X Receptor (LXR), DR4 submotif (AID 2282929); conditions: HepG2 Attagene DR4 cis-reporter, mRNA transcription; actives raise or lower the signal
Outline: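 Total RNA from 24 h-treated, MRTU-transfected HepG2 cells underwent reverse transcription, PCR, fluorescent primer extension and restriction digestion before capillary electrophoresis. Both increases and decreases in reporter signal were fitted against DMSO.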

[5] = ATG_AP_1_CIS: Attagene CIS-FACTORIAL HepG2 Assay for human Activator Protein 1 (AP-1) (AID 2282931); conditions: HepG2 Attagene cis-factorial AP-1 reporter mRNA; actives raise or lower the signal
Outline: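 HepG2, transient cis-reporter transfection; 24 h; readout RT-PCR/CE fluorescence; DMSO baseline, gain and loss fitted.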

[6] = ATG_BRE_CIS: Attagene CIS-FACTORIAL HepG2 Assay for human Bone Morphogenetic Protein (BMP) Response Element (BRE) (AID 2282933); conditions: HepG2 BMP response element reporter, Attagene transcription factor profiling; actives raise or lower the signal
Outline: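 HepG2 cells transiently transfected with multiplexed cis-element reporter units were dosed with chemical for 24 h. Reporter mRNA was measured by RT-PCR with fluorescent labelling, HpaI digestion and capillary electrophoresis; bidirectional fitting relative to DMSO.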

[7] = biological target: Retinoic acid receptor alpha (Homo sapiens) (UniProt P10276); test: ATG_DR5_RAR_CIS: Attagene CIS-FACTORIAL HepG2 Assay for human Retinoic Acid Receptor Alpha (RARE), DR5 submotif (AID 2282934); conditions: HepG2 Attagene cis-factorial RARE DR5 reporter, mRNA; actives raise or lower the signal;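 as to AC50: reporter responds to endogenous RAR alpha beta and gamma in HepG2 not RARA alone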
Outline: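 HepG2 cells transiently transfected with multiplexed reporter units under cis (DR5 RARE) promoters, so endogenous transcription factor activity is measured. After 24 h compound exposure, reporter mRNA is quantified by RT-PCR with fluorescent labelling and capillary electrophoresis; bidirectional fitting versus DMSO.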

[8] = biological target: Aryl hydrocarbon receptor (Homo sapiens) (UniProt P35869); test: ATG_Ahr_CIS: Attagene CIS-FACTORIAL HepG2 Assay for human Aryl Hydrocarbon Receptor (Ahr) (AID 2282930); conditions: HepG2 AhR cis-factorial reporter transcription; actives raise or lower the signal
Outline: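 HepG2 cells transiently transfected with cis-element-driven multiplexed reporter transcription units; endogenous transcription factor activity measured as reporter mRNA 24 h after dosing. RT-PCR, 6-FAM labelling, HpaI digestion, capillary electrophoresis; bidirectional fitting versus DMSO baseline.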

[9] = ATG_AP_2_CIS: Attagene CIS-FACTORIAL HepG2 Assay for human Activator Protein 2 (AP-2) (AID 2282932); conditions: HepG2 AP-2 cis-reporter, Attagene transcription factor profiling; actives raise or lower the signal
Outline: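 Cells (HepG2) transfected with promoter-driven reporter constructs, treated 24 h. Total RNA reverse-transcribed, reporter cDNA PCR-amplified, FAM-labelled by primer extension, digested, resolved by capillary electrophoresis. Activity fitted both directions versus DMSO.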

[10] = biological target: Transcription factor E2F1 (Homo sapiens) (UniProt Q01094); test: ATG_E2F_CIS: Attagene CIS-FACTORIAL HepG2 Assay for human E2F Transcription Factor 1 (AID 2282935); conditions: HepG2 Attagene cis-reporter, E2F reporter RNA transcripts; actives raise or lower the signal
Outline: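 First, HepG2 cells were transfected with reporter transcription units. Next, they were dosed for 24 h. Then RNA was isolated, converted to cDNA, PCR-amplified, FAM-labeled, HpaI-digested and analyzed by capillary electrophoresis.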

Measured: AC50

Sequence of Transcription factor E2F1 (Homo sapiens) (Q01094 whole entry, looked up): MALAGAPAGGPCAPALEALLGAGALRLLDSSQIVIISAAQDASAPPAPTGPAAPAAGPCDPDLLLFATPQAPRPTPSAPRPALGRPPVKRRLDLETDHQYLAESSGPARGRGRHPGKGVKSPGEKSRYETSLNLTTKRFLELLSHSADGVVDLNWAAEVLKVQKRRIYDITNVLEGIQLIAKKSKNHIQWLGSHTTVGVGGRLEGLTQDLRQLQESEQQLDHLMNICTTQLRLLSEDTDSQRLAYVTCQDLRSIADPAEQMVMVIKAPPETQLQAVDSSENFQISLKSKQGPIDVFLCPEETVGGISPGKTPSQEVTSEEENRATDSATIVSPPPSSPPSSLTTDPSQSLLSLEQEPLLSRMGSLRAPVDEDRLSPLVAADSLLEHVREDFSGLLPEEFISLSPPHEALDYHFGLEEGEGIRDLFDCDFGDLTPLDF
Sequence of CCAAT/enhancer-binding protein beta (Homo sapiens) (P17676 whole entry, looked up): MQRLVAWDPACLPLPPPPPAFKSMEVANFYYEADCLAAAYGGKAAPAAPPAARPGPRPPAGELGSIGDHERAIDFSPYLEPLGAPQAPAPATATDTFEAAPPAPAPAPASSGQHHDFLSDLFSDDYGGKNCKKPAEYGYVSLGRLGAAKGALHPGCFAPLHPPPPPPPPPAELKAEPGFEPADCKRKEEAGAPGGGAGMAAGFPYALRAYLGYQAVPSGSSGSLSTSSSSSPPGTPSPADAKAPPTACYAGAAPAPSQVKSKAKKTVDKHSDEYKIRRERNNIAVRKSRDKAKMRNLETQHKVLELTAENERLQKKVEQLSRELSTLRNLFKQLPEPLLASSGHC
Sequence of Retinoic acid receptor alpha (Homo sapiens) (P10276 whole entry, looked up): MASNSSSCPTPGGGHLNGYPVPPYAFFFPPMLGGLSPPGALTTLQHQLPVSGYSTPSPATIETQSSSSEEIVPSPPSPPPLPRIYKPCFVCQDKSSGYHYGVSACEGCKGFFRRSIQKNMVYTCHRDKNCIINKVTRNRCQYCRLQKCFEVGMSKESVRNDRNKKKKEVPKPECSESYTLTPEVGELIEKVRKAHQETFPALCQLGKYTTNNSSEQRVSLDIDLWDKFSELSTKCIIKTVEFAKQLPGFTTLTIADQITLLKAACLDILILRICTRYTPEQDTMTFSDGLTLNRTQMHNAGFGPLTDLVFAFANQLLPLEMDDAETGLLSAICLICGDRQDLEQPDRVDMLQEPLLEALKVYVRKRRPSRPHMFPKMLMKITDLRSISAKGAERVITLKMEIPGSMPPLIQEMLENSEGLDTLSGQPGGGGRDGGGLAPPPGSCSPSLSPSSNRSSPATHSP
Sequence of Aryl hydrocarbon receptor (Homo sapiens) (P35869 whole entry, looked up): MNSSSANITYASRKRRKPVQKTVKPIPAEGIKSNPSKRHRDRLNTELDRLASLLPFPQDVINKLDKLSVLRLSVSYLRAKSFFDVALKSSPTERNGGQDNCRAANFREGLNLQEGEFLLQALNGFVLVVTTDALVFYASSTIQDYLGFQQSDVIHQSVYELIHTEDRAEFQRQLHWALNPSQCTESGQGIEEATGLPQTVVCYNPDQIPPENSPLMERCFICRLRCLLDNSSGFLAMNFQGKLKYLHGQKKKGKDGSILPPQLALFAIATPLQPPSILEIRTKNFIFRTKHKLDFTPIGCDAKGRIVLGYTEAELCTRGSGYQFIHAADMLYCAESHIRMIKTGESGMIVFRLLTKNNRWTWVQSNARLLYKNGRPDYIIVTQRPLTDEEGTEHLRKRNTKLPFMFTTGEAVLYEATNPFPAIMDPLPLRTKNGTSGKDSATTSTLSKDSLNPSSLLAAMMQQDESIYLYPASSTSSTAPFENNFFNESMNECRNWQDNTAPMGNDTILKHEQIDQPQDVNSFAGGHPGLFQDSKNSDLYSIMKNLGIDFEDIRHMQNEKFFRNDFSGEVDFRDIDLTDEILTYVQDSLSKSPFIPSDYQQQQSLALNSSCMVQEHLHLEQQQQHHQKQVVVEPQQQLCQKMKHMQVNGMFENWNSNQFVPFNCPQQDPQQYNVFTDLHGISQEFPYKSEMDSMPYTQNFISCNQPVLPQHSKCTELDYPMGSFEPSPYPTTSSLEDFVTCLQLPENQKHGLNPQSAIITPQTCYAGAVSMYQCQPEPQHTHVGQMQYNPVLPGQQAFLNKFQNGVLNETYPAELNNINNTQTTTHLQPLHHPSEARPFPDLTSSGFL

CC1=CC(=O)/C(=C(/C)O)C(=O)O1
inactive: [1] | [2] | [3] | [4] | [5] | [6] | [7]

O=C(O)c1ccccc1C(=O)OCc1ccccc1
inactive: [1] | [2] | [3] | [4] | [8] | [9] | [6] | [7]

Cc1c2ccccc2c(C)c2c1ccc1ccccc12
active: [3] 33.1 µM | [4] 10.4 µM | [8] 3.38 µM | [6] 14.6 µM | [7] 53.3 µM
inactive: [1] | [2] | [9] | [10]

Cc1ccc2oc(CN(Cc3ccccc3)C(=O)Nc3c(F)cc(F)cc3F)c(-c3ccc(Cl)cc3)c2c1
inactive: [1] | [2] | [3] | [4] | [8] | [5] | [6] | [7]

O=c1ccc2ccccc2o1
inactive: [1] | [2] | [3] | [4] | [8] | [9] | [6] | [7] | [10]

CCCCCCCCCCCCO
inactive: [1] | [2] | [3] | [4] | [8] | [6] | [7] | [10]

OC12N=C(c3ccccc3)SC1Cc1cc(Cl)ccc12 (configuration not stated)
active: [8] 2.32 µM
inactive: [1] | [2] | [3] | [4] | [6] | [7]

Cc1ncc(CO)c(CO)c1O
inactive: [1] | [2] | [3] | [4] | [8] | [9] | [6]

Cc1cc2c(cc1C(F)(F)F)N(C(=O)Nc1ccc(Oc3cccnc3C)nc1)CC2
active: [7] 0.967 µM
inactive: [1] | [2] | [3] | [4] | [8] | [6] | [10]

CC(C)(c1cc(Br)c(O)c(Br)c1)c1cc(Br)c(O)c(Br)c1
inactive: [2] | [6]
active: [1] 46 µM and 44.2 µM | [3] 53.3 µM and 58.5 µM | [4] 12.5 µM and 13.9 µM | [6] 46.6 µM | [7] 25.6 µM and 14.2 µM

COCC(C)OCC(C)OCC(C)O (configuration not stated)
inactive: [1] | [2] | [3] | [4] | [8] | [5] | [6] | [7] | [10]

CC[C@@H]1C[C@H](N(Cc2cc(C(F)(F)F)cc(C(F)(F)F)c2)C(C)=O)c2cc(C(F)(F)F)ccc2N1C(=O)OC(C)C
active: [7] 0.362 µM
inactive: [1] | [2] | [3] | [4] | [8] | [6] | [10]

O=C(O)Cc1cc(I)c(Oc2ccc(O)c(I)c2)c(I)c1
inactive: [1] | [2] | [3] | [4] | [8] | [6] | [7] | [10]
active: [6] 89 µM

CCCCCCCCCC(=O)O
inactive: [1] | [2] | [3] | [4] | [5] | [9] | [6] | [7]

O=c1[nH]sc2ccccc12
inactive: [2] | [3] | [4] | [8] | [9] | [6] | [7]
active: [1] 45.4 µM

CN(C[C@@H](CC[N+]12CCC(C3CCCCC3)(CC1)CC2)c1ccc(Cl)c(Cl)c1)C(=O)c1cc(C(F)(F)F)cc(C(F)(F)F)c1
inactive: [1] | [2] | [3] | [4] | [8] | [9] | [6] | [7] | [10]

CCCCCCCCN(C)CCCCCCCC
inactive: [1] | [2] | [3] | [4] | [8] | [6] | [7]

CC[C@H](NC(=O)c1cc(F)ccc1NS(=O)(=O)c1cccc2cccnc12)c1ccccc1
inactive: [1] | [2] | [3] | [4] | [8] | [5] | [6] | [7] | [10]

CN1C(=O)CC[C@H]1c1cccnc1
inactive: [1] | [2] | [3] | [4] | [8] | [6] | [10]

CCOC(=O)O[C@H](C)OC(=O)c1ccc2c(c1)cc(C(=O)NC1CCN(C(C)C)CC1)n2Cc1cc(-c2ccc(Cl)s2)on1
active: [7] 42.2 µM
inactive: [1] | [2] | [3] | [4] | [8] | [6]

O=C(Nc1ccc(Cl)cc1)Nc1ccc(Cl)c(Cl)c1
active: [1] 4.04 µM | [4] 10.5 µM | [6] 5.32 µM
inactive: [2] | [3] | [8] | [9] | [7]
